# Laboratory results published in PubChem BioAssay AID743269 (The Scripps Research Institute Molecular Screening Center, 2014).
# Among all 370,000 compounds or so, about 2,400 (0.65%) were called active.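 The calls were made as follows: active = inhibition above the screen-wide mean plus 3 SD (cut at about 13% in these data); inactive = the rest.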 What follows is part of a selection rich in actives, with near analogues and random picks from the rest.
# System: HIV-1 integrase (with human LEDGF/p75)
# Experiment: blockers of LEDGF/p75-dependent integrase strand transfer – biochemical, TR-FRET, high throughput, primary screen (AID 743269);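 also: signal is the Cy5 over europium emission ratio at 671 and 618 nm; 0% = plate median of compound wells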
# Details: TR-FRET IN-LEDGF/p75 DNA integration, Eu/Cy5; at 3.7 µM; stronger effect = higher value
row,SMILES,inhibition
1,CCCC[C@H]1C2CC(OC(=O)NCc3ccccc3)C(C2)[C@H]2CCCCN21 (stereo partly drawn),-3.96% (inactive)
2,Cc1ccccc1NCC(=O)N/N=C\c1ccc([N+](=O)[O-])s1,19.6% (active)
3,COc1cccc(CSc2nnc(-c3cccnc3)n2Cc2ccccc2)c1,-2.05% (inactive)
4,C=CCN1C(=O)[C@H](CC(=O)NCCCN2CCCC2=O)[C@@]2(C(=O)OCC)CCCC=C12,-3.27% (inactive)
5,COc1cccc(CNC(=O)C2CCCN(c3nc4ccccc4o3)C2)c1OC (stereo not drawn),3.24% (inactive)
6,O=S1(=O)c2ccc(N3CCN(Cc4ccccc4F)CC3)cc2Oc2ccccc2CN1Cc1cn(Cc2ccc(Cl)cc2)nn1,3.58% (inactive)
7,CCC(=O)Nc1ccc2c(c1)C(=O)N(C)[C@@H]1CC[C@@H](CC(=O)NCCc3ccccc3)O[C@H]1CO2,-2.65% (inactive)
8,O=S(=O)(c1ccccc1)N1CCC(c2nc3ccccc3o2)CC1,-3.8% (inactive)
9,Cc1ccc(-n2c(SCC(=O)Nc3ccc(S(=O)(=O)Nc4nccs4)cc3)nnc2-c2ccncc2)cc1,-1.61% (inactive)
10,Cc1cccc(C(=O)OC(C)CN2CCCC2)c1 (stereo not drawn),1.96% (inactive)
11,FC(F)(F)c1cccc(NC(=S)OC2CCC23CCC(c2ccccc2)CC3)c1 (stereo not drawn),2.54% (inactive)
12,Nc1[nH]c(/C=C2/CCCCC2n2[nH]c(=O)n(-c3ccccc3)c2=O)c(Cc2ccccc2)[n+]1Cc1ccccc1 (stereo not drawn),3.55% (inactive)
13,Cc1csc(=O)n1CCC(=O)OCC(=O)Nc1ccc(N2CCOCC2)cc1,1.07% (inactive)
14,COC(=O)[C@]12C[C@H](CC(=O)N3CCOCC3)C(=O)N(Cc3ccc(Cl)cc3Cl)C1=C[C@H](COCc1ccccc1)O[C@@H]2C,0.62% (inactive)
15,COc1ccccc1C1C(C#N)=C(N)Oc2c1c(-c1ccccc1)nn2-c1ccccc1 (stereo not drawn),43.4% (active)
16,CC(C)CNc1cccc2c1S(=O)(=O)N(Cc1cn(Cc3ccc(Cl)cc3)nn1)Cc1ccccc1O2,4.9% (inactive)
17,Cc1ccc(Cn2cc(CN3[C@@H](C)COc4cc(Br)ccc4S3(=O)=O)nn2)cc1,4.11% (inactive)
18,CCC(=O)c1c(CC)c2n3c1=CC[C@H]3CC(Br)C=2 (stereo partly drawn),-2.29% (inactive)
19,CN(C)S(=O)(=O)c1cccc(C(=O)N/N=C\c2ccco2)c1,-0.56% (inactive)
20,O=C1OC(/C=C/c2ccccc2)=NC/1=C/c1ccco1,23.8% (active)
21,CC(=O)NC(CC(=O)O)c1ccc(F)cc1 (stereo not drawn),-3.02% (inactive)
22,C=CCn1c(=S)[nH]c2scc(-c3ccco3)c2c1=O,42.3% (active)
23,O=C(NC1CCC1)c1ccc(C#Cc2cccc(F)c2)c[n+]1[O-],-0.89% (inactive)
24,CCOC(=O)N1CCN(C(=O)C[C@H]2C[C@@]3(C(=O)OC)C(=C[C@H](C(C)(C)C)O[C@@H]3C)N(Cc3ccc(Cl)cc3Cl)C2=O)CC1,-2.55% (inactive)
25,Cc1cc(C)c2nc(-c3ccco3)cc(C(=O)O)c2c1,57.2% (active)
26,O=C(CSc1nnc(COc2ccccc2)n1Cc1ccco1)c1ccc2ccccc2c1,1.68% (inactive)
27,O=C(Nc1ccccc1C(=O)N1CCCCC1)c1ccco1,6.1% (inactive)

row,SMILES,inhibition
1,O=C(NCc1cccs1)C1CCN(S(=O)(=O)c2ccccc2[N+](=O)[O-])CC1,3.07% (inactive)
2,C=C1c2c(Cl)ccc(O)c2C(O)=C2C(=O)[C@]3(O)C(O)=C(C(N)=O)C(=O)[C@@H](N(C)C)[C@@H]3[C@@H](O)C12 (stereo partly drawn),68% (active)
3,O=C(CSc1nnc2c(n1)[nH]c1ccccc12)NC1CCCCC1,4.55% (inactive)
4,CCn1c2ccccc2c2cc(NC(=O)CSc3nnc(-c4ccccc4)n3-c3ccc(C)cc3)ccc21,0.64% (inactive)
5,CC1C(=O)N(Cc2cn(CC3CCCCC3)nn2)CCS(=O)(=O)N1Cc1ccc(-c2cccc(N(C)C)c2)cc1 (stereo not drawn),5.48% (inactive)
6,COC(CNC(=O)[C@H](Cc1ccccc1)NC1(C(=O)NC2CCCCC2)CCCCC1)OC,2.51% (inactive)
7,COc1ccc(-n2nc(C(=O)NCC(=O)N3CCCCCC3)c3ccccc3c2=O)cc1Cl,-4.29% (inactive)
8,Cc1ccccc1NC(=O)COC(=O)c1ccc(Sc2ncn[nH]2)c([N+](=O)[O-])c1,-3.54% (inactive)
9,COc1ccc(-c2cc(-c3nnc(SCC(=O)Nc4cccc5ccccc45)n3N)[nH]n2)cc1,-3.91% (inactive)
10,COc1ccc(S(=O)(=O)N2CCCCC2)cc1C(=O)NC1CCS(=O)(=O)C1 (stereo not drawn),19.8% (active)
11,CC(=O)Nc1nc2ncccn2c1-c1ccc(C(F)(F)F)cc1,4.33% (inactive)
12,CC(=NCc1ccc2c(c1)OCO2)C1=C(O)c2ccccc2C1=O,14.5% (active)
13,O=C(O)CCC(=O)Nc1ccc(N2CCOCC2)cc1,17.1% (active)
14,Cc1cc(C(=O)NN=C/C=C/c2ccco2)n[nH]1,15.1% (active)
15,Oc1c(C=Nc2cccc3nsnc23)ccc2ccccc12,25.6% (active)
16,Cc1nc(CNc2ncnc3ccc(-c4ccc5c(c4)OCO5)cc23)cs1,-1.03% (inactive)
17,COC(=O)c1ccccc1-n1cc(COC(=O)NCCc2ccccc2)nn1,-3.43% (inactive)
18,O=S(=O)(Cc1noc(-c2ccc(OC(F)(F)F)cc2)n1)c1ccc(F)cc1,0.93% (inactive)
19,CCN(C(=O)[C@@H](C1CC1)[C@@H](O)c1ccc2ccccc2c1)c1ccccc1,-2.01% (inactive)
20,O=C(NC1CCC1)c1ccc(C#CC2CC2)cn1,0.75% (inactive)
21,COc1ccc(C2CC(c3cccs3)=NN2c2nc(C)c(C(C)=O)s2)cc1OC (stereo not drawn),-0.06% (inactive)
22,Cc1nc2c(C(=O)NCc3cccs3)cnn2c(C)c1Cc1ccc(F)cc1,-1.76% (inactive)
23,O=C1Nc2ccccc2OC1CC(=O)N1CCCCCCC1 (stereo not drawn),0.2% (inactive)
24,CCCCOCCCNC(=O)C[C@H]1C[C@@]2(C(=O)OC)C(=C[C@H](C(C)(C)C)O[C@@H]2C)N(CCc2ccc(OC)c(OC)c2)C1=O,2.16% (inactive)
25,c1cncc(CNc2ccnc(-c3ccc4c(c3)OCO4)n2)c1,2.55% (inactive)
26,COc1ccc2c(C(C)c3ccc(N)cc3)cn(C)c2c1 (stereo not drawn),3.86% (inactive)
